aSyn 5UTR act: Activators via SNCA 5'UTR binding, MLPCN; alpha-synuclein 5'UTR reporter, activators screen; activity score, % (tested at 7.5 µM), hits read low; hit rate 7.1% among 300,000; in the data active means activity score below about -60%
Starred values were filed as active, the others as inactive. Not all results are given here.

SMILES | aSyn 5UTR act
O=C(N/N=C/c1cc(Br)cc(Cl)c1O)c1ccc2c(c1)OCO2 | 50
Nc1ccc(-c2nc3ncccc3o2)c(Cl)c1 | -104*
O=C(Nc1ccc(-c2ccc(N3CCCCC3)nn2)cc1)c1ccco1 | -131*
COc1cccc(NC(=O)C(=O)NCCC2CCCCN2S(=O)(=O)c2cccs2)c1 (centres undefined) | -148*
N/C(=N\NC(=O)Nc1ccc(Cl)cc1)c1ccccn1 | -114*
Cc1ccc(/C=N/NC(=O)c2ccco2)cc1 | -94*
Cc1ccc(NC(=O)/C(C#N)=C/c2ccc(C)s2)c(C)c1 | -92*
COc1ccc(OC)c(/C=C/C(=O)c2ccc3c(c2)OCCO3)c1 | -156*
CCCCn1nnc(NC(=O)c2ccc(-c3ccccc3)cc2)n1 | -129*
Cc1ccccc1OCCCCn1cnc2ccccc21 | -83*
O=C(Nc1ccc(Cl)cn1)c1ccc(COc2ccccc2Br)o1 | -117*
COc1ccc(OCc2cc(C(=O)NC(C)Cn3cncn3)no2)c(Cl)c1 (centres undefined) | -62*
CCOc1ccccc1C(=O)Nc1nnc(CC)s1 | -93*
Cc1ccc(Nc2nc(Cl)nc(NC(C)(C)C)n2)cc1 | -154*
CC(=O)c1ccc(NC(=O)CN(c2c(C)cccc2C)S(C)(=O)=O)cc1 | -131*
O=[N+]([O-])c1cccc(N/N=C/c2cc([N+](=O)[O-])ccc2O)c1 | -70*
COc1cc([N+](=O)[O-])ccc1NC(=O)Nc1ccc2c(c1)OCCO2 | -72*
CCN(CC)S(=O)(=O)c1cccc(C(=O)Nc2ccc(Cl)cn2)c1 | -76*
Clc1ccc(/C=C/c2ncc[nH]2)c(Cl)c1 | -169*
c1ccc(-c2ccc3c(c2)NCCN3)cc1 | -113*
N/C(=N\OC(=O)c1cccs1)c1cccnc1 | -92*
Cc1cccc(NC(=O)Nc2ccccc2)n1 | -76*
O=c1oc2cc(O)c(Cl)cc2c2ccccc12 | -88*
NC(=O)C1CCCN(C(=S)Nc2cccc3ccccc23)C1 (centres undefined) | -90*
CC1(C)CCC(=O)N2CC[C@H]3C[C@H](OC(=O)Nc4ccc(Br)cc4)C[C@@H]1[C@H]32 | -68*
SMILES | aSyn 5UTR act
COc1ccc(CNc2ccc(C)c(C)c2)cc1 | -72*
S=C(c1ccc(-c2cccc(Cl)c2)o1)N1CCCCC1 | -111*
O=C(Nc1nc2ccccc2s1)c1ccc(Cl)s1 | -170*
CCOc1ccc(/C=N/NC(=O)Nc2ccccc2)cc1 | -120*
Cc1cc(C)nc(N/N=C/c2ccccc2OCc2ccc(Br)cc2)n1 | -144*
FC(F)(F)c1cc(-c2ccco2)nc(NCCc2ccccc2)n1 | -92*
CC1CCN(C(=O)CCc2nnc(-c3ccccc3)o2)CC1 | -106*
Cc1ccc2nc(-c3cccnc3)oc2c1 | -80*
COc1ccc(C(=O)NNC(=O)c2cccc(F)c2)cc1 | -82*
CCn1c(C)nc2cc(C(=O)NNC(=S)Nc3ccccc3OC)ccc21 | -74*
O=C(Nc1nccc(-c2cccs2)n1)c1cccs1 | -92*
COC(=O)c1ccnc(SCC(=O)c2ccccc2)c1 | -117*
COc1ccc(O)c(/C=N/NC(=S)Nc2cccc(S(=O)(=O)N(C)C)c2)c1 | 74
CCCN(CCC)CCNC(=O)CCC(=O)Nc1ccc2nc(N3CCOCC3)cc(C)c2c1 | -90*
CN1C(=C2C(=O)OC(C)(C)OC2=O)Sc2ccccc21 | -79*
COc1ccc(-c2csc(/C(C#N)=C/Nc3cc4oc5ccccc5c4cc3OC)n2)cc1 | 43
COc1ccc(-n2ncc3c(NCCCN4CCOCC4)ncnc32)cc1 | -120*
O=C(/C=C/c1ccco1)Nc1nc(-c2ccc(F)c(F)c2)cs1 | -100*
O=C(Nc1ccc(NC(=O)C2CCCCC2)nc1)c1ccccn1 | -108*
Cc1ccc(C(=O)CCC2CCCC2=O)cc1 (centres undefined) | -100*
Cc1sc(NC(=S)Nc2ccc(F)cc2)c(C(N)=O)c1C | -87*
Cc1cccc(CSc2cn(CC(=O)N3CCOCC3)c3ccccc23)c1 | -130*
Cc1nc(-c2ccc(C(=O)Nc3ccccc3F)cc2)cs1 | 92
COc1ccccc1NC(=O)C(=O)/C=C(\O)c1ccccc1 | -131*
Cc1cccn2cc(-c3ccccc3)nc12 | -152*
SMILES | aSyn 5UTR act
Cc1ccc(/C=C/C(=O)NCc2cccs2)c(C)c1 | -132*
O=C(O)c1ccc2nc(-c3ccccc3)c(-c3ccccc3)nc2c1 | -93*
O=C(Nc1ccc2c(c1)OCCO2)c1cccc(Cl)c1 | -225*
CCCOc1ccc2c(C)c(CC(=O)OC)c(=O)oc2c1 | -118*
O=C(c1cc(COc2ccc(F)c(F)c2)on1)N1CCSCC1 | -94*
Brc1ccccc1-n1nnc(-c2nccs2)n1 | -97*
COc1cccc(-c2cc(C(=O)N3CCc4ccccc4C3)[nH]n2)c1 | -68*
O=C(Cc1ccc(-c2ccccc2)cc1)NCc1ccccc1 | 104
CCc1ccc(C(=O)CN2CCSC2=N)cc1 | -109*
CCC(=O)NC(c1ccc(C)cc1)c1cc([N+](=O)[O-])c2cccnc2c1O (centres undefined) | 64
CCOc1cc(/C=C/C(=O)Nc2ccc(C(=O)NCCN(CC)CC)cc2)ccc1OCC(C)C | 47
Cc1cc(C)nc(Nc2nc3ccccc3o2)n1 | -70*
FC(F)(F)c1ccc(Nc2nnnc3ccccc23)cc1 | -140*
CC(/C=N/NC(=O)c1cc(-c2ccc(Cl)cc2)nc2ccccc12)=C\c1ccco1 | 85
COCc1cc(C)nc(SCC(=O)Nc2ccc(C)c(C)c2)c1C#N | -136*
COc1ccc(NC(=S)Nc2ccc3snnc3c2)cc1 | -107*
Cc1ccc(NC(=O)CN(C)S(=O)(=O)c2cccs2)cc1F | -64*
COc1cc2c(cc1NC(=O)CSc1ccccn1)oc1ccccc12 | -281*
Cc1cnc(C(=O)Nc2ccccc2F)cn1 | -91*
COc1ccc(N=c2sc3ccccc3n2C)cc1 | -172*
Cc1nc2cc(NC(=O)c3ccc(S(=O)(=O)N(C)c4ccccc4)cc3)ccc2o1 | -132*
O=C(Nc1nc2ccccc2[nH]1)c1cccc(Cl)c1 | -151*
CSc1ncccc1C(=O)OCC(=O)c1cc(C)n(CC2CCCO2)c1C (centres undefined) | -69*
COc1ccc(Cc2nc3ccc(C(=O)N4CCCC4)cc3o2)cc1 | -155*
O=C(Nc1ccccc1)NN(C(=O)CCl)c1ccccc1 | -125*
SMILES | aSyn 5UTR act
COc1ccc(-c2nc(-c3ccc(C(=O)O)cc3)no2)cc1 | -90*
O=C(NC1CCCC1)C(c1ccncc1)N(Cc1ccco1)C(=O)c1ccc(-c2ccccc2)[nH]1 (centres undefined) | -68*
Cc1cccc(NC(=O)C(=O)NCCCc2ccccc2)c1 | -77*
CCN(CC)C(=O)c1cc(-c2ccccc2OC)on1 | -125*
CN(C)S(=O)(=O)c1ccc(C(=O)Nc2nc3ccccc3[nH]2)cc1 | -109*
Cc1ccc(C(=O)Nc2nnc(-c3ccncc3)o2)cc1 | -82*
COc1ccc(NC(=O)CCCc2ccccc2)cc1OC | -136*
c1ccc(N/N=C(\Cc2nc3ccccc3[nH]2)c2ccccc2)cc1 | -102*
O=C(Nc1ccc(CN2CCOCC2)cc1)c1ccc2ccccc2c1 | -182*
CCOC(=O)N/N=C/C=C/c1ccccc1[N+](=O)[O-] | -75*
O=C(c1ccc(F)cc1)c1cc2ccccc2o1 | -171*
O=C(Oc1ccc(-c2cnc3ccccc3n2)cc1)c1ccc(Br)o1 | -117*
COc1cccc(Cn2c(NCc3cccnc3)nc3c2c(=O)n(C)c(=O)n3C)c1 | 71
c1ccc(CSc2nnc(-c3ccco3)n2Cc2ccco2)cc1 | -107*
Cc1cc(N2CCN(C)CC2)nc2ccc(NC(=S)N3CCCCC3)cc12 | -85*
CCOCCCNC(=O)c1cc2c(-c3ccc(Cl)cc3)nn(C)c2s1 | -62*
O=C(CCCC(=O)c1ccc(F)cc1)c1ccc(F)cc1 | -118*
CC1SCC(NC(=O)c2ccccc2Cl)CS1 (centres undefined) | -102*
Oc1csc(Cc2nc(-c3ccccc3F)cs2)n1 | -169*

Assay outcomes as filed in PubChem.
